ROMK mod – modulates human ROMK potassium channel activity. Tet-inducible ROMK, thallium flux fluorescence; actives lie on both sides. P48048. 130,000 compounds, 2% hits. B-score at 10 µM;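 active = signal ratio slope over the read window, or its plate-corrected B-score, at least 3 SD from the plate mean, either direction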;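 also: B-score of the F/F0 ratio slope over 7 to 12 s after thallium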
Target sequence (P48048 whole entry, looked up): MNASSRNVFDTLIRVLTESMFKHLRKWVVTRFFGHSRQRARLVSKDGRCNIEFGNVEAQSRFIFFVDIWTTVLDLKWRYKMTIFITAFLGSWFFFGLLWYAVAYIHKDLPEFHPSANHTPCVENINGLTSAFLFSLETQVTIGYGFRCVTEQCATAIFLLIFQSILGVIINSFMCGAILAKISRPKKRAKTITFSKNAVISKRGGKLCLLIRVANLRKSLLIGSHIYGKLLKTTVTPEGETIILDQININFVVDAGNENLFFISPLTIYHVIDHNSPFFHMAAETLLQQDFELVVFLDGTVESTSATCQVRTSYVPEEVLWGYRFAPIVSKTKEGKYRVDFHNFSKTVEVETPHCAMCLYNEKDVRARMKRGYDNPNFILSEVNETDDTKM
Arbovirus inh – blocks arbovirus infection; arbovirus infection cell-based antiviral screen; inhibition, % at 10 µM; 200,000 compounds, 0.37% hits; AID 1251; in the data active = inhibition above about 30%
PERK inh – blocks human PERK kinase; CHO PERK-DD fusion, SEAP luminescence translation reporter; inhibition, % at 5.6 µM; 220,000 compounds, 0.17% hits; AID 1416;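 active = inhibition above the mean inhibition of all tested compounds plus 3 SD, set separately per screening campaign, cut at about 2.9% in these data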;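 also: PERK kinase domain activated by AP20187 dimerizer at 100 nM; 0% = DMSO with dimerizer and 100% = rapamycin at 8.4 µM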
WT yeast gro inh – growth inhibition of WT yeast, mitochondrial fusion screen; mitochondrial fusion phenotypic screen, WT strain; inhibition, % at 10 µM; 190,000 compounds, 2.1% hits; in the data active = inhibition above about 58%; tested in S. cerevisiae
ROMK retest – confirmation of human ROMK potassium channel modulators. shares compounds with ROMK mod. ROMK thallium flux, fluorescence ratio; active compounds read low. normalized thallium flux (F/F0 slope) at 10 µM. 3,000 compounds, 54% hits;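 active = Flux at 10 µM at least 3 SD below or above vehicle control mean in one or both replicates; inconclusive = no clear call, values can overlap the other calls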
An asterisk follows results filed as active; ? = inconclusive; . = no result shown. This is a sample that favours compounds with a hit; in the whole collection about 3.3% have one here.

SMILES	ROMK mod	Arbovirus inh	PERK inh	WT yeast gro inh	ROMK retest
COc1ccccc1C1(CCNC(C)c2cccs2)CCOC(C(C)C)C1 (stereo not drawn)	.	.	0	.	0.041*
Cn1nc(C(F)(F)F)cc1C(=O)Nc1ccc(Cl)cc1	.	.	-1	.	0.082
COc1ccc(N2C(=O)CSC23C(=O)Nc2ccccc23)cc1OC (stereo not drawn)	.	-1	1	-3	0.082
O=c1cc2c(nn1Cc1ccccc1)-c1ccccc1CC2	0.16	-9	0	39	.
COc1ccc(NC(=O)CCN2CCN(S(=O)(=O)c3cc(Cl)ccc3OC)CC2)cc1	-3.3*	-4	0	19	0.061*
Cn1cnnc1SCc1ccc(C(=O)N=Nc2c(O)n(Cc3ccc(Cl)cc3)c3ccccc23)cc1	-2.2*	-17	-1	4	0.065*
Cc1ccc(N(C(=O)c2cc3ccccc3oc2=O)C2C=CS(=O)(=O)C2)cc1 (stereo not drawn)	.	8	0	-7	.
CC1=NNC(=O)C1C(c1cccc(O)c1)C(C#N)C#N (stereo not drawn)	-2.4*	.	2	.	0.076
CN1CCN(c2nc(-c3ccco3)cc(C(F)(F)F)n2)CC1	.	8	-1	-6	.
COc1ccc(N2CCCCn3c2nc2c3c(=O)n(C)c(=O)n2C)cc1	.	-1	-1	-20	.
O=c1cc(CSc2nnc(-c3ccco3)o2)c2ccccc2[nH]1	.	0	1	21	.
COc1ccc(NC(=O)CN2CCN(C(=S)NC3CCCC3)CC2)cc1	.	.	0	.	.
Cc1cccc(Nc2nc3c(S(=O)(=O)c4ccccc4)nnn3c3ccccc23)c1	0.01	-3	0	6	0.082
CCC(=O)Nc1ccc2c(c1)nc1n2CCN(C2CCCCC2)C1	0.73	1	0	-12	.
CCN1CC=C2C(C1)C(c1ccc(Cl)s1)C(C#N)=C(N)C2(C#N)C#N (stereo not drawn)	.	9	-1	42	0.039*
Clc1ccc(Nc2ccc(-n3ccnc3)nn2)cc1Cl	.	-5	-1	-8	.
Cc1cc(C)c2[nH]c(=O)c(C(c3nnnn3CC3CCCO3)N3CCCC(C)C3)cc2c1 (stereo not drawn)	-1.7	6	-1	0	.
COC(=O)CC1=NC(=O)CS1	0.77	-7	0	-2	.
CCOC(=O)C(=CNc1ccccc1N1CCOCC1)C(=O)OCC	.	.	-1	.	0.064*
O=S(=O)(NCc1ccco1)c1cccc2cccnc12	1.3*	14	0	-6	0.079
Cc1nn(-c2ccccc2)c(N2CCCC2)c1/C=N/NC(=O)c1cccc(S(=O)(=O)Nc2ccc(Cl)cc2)c1	.	-14	0	-25	0.087
COc1ccc2oc(-c3ccccc3)c(C(N)=O)c2c1	.	-2	1	1	.
CCc1ccc(OCC(=O)c2c(O)c3ccccc3oc2=O)cc1	0.65	11	0	1	.
[O-]/[N+](=C\c1ccncc1)c1ccccc1	.	9	1	2	0.083
COc1cc(/C=N/NC(=O)c2cn(-c3cccc(C)n3)cn2)ccc1O	-0.59	-8	1	4	.
SMILES	ROMK mod	Arbovirus inh	PERK inh	WT yeast gro inh	ROMK retest
CCOC(=O)C1(CCOc2ccccc2)CCN(Cc2ccc(C)o2)CC1	-4.5*	13	0	7	0.067*
CCOC(=O)c1c(CSC(=N)N)n(-c2ccc(C)cc2)c2cc(Br)c(OC(C)=O)cc12	.	-43	0	3	0.045*
O=C(CSc1nc2ccsc2c(=O)n1Cc1ccccc1)NCC1CCCO1 (stereo not drawn)	0	-5	0	-8	.
Cc1cc(NC(=O)CSc2nnc(-c3ccncc3)n2-c2ccc(F)cc2)no1	1.1	1	0	6	.
Cc1ccc(NC(=O)c2ccc3c(c2)[nH]c(=O)n3C(C)C)cc1	2.9*	-2	1	2	0.085
O=C(Nc1cccc(C(F)(F)F)c1)c1ccco1	0.67	4	1	10	.
COc1ccc(-c2nn(C)c(=O)[nH]2)cc1	.	.	1	.	.
Cc1ccc(C)c(N2CCN(C(=S)Nc3ccc4nc(N5CCOCC5)cc(C)c4c3)CC2)c1	-0.12	0	0	3	.
O=C(NCCCN1CCCC1=O)c1cccs1	.	7	1	4	0.075
CC1=NN(c2ccccc2)C(=O)/C1=C/C=C/C=C/N(C)C	-2.4*	-4	0	47	0.065*
CC[C@H](C)[C@@H]1NC(=O)c2cc([N+](=O)[O-])cc(F)c2OCC[C@@H](C(N)=O)NC(=O)[C@H](CCCCN)NC1=O	0.55	-2	1	-14	.
CN(C)NC(=S)Nc1cccc(C(F)(F)F)c1	.	.	0	.	.
COC(=O)c1ccc(NC(=O)c2sc3nc(-c4ccccc4)cn3c2C)cc1	.	-11	0	-1	?
COC(=O)c1cc(C)ccc1OCc1ccc([N+](=O)[O-])cc1	-13*	.	0	.	?
O=C(/C=C/c1cn(CC(O)CN2CCCCC2)c2ccccc12)c1ccccc1 (stereo not drawn)	.	.	0	.	0.057*
OCCNCc1ccc(OCc2ccc(Cl)cc2Cl)cc1	-1	-32	0	75*	.
CCN(CC)C(=O)Cn1c(=O)c2ccccc2n2c(=S)sc(-c3cccc(C)c3)c12	.	-24	1	-3	0.049*
Cc1c(C(=O)N2CCN(c3cccc(Cl)c3)CC2)cccc1[N+](=O)[O-]	0.39	-5	0	32	.
CN(C)c1ccc2c3c(ccc(N(C)C)c13)C(=O)OC2	.	.	3	.	0.079
N#Cc1c(Sc2ncc(C(F)(F)F)cc2Cl)nsc1C/C=N\OCc1ccccc1Br	0.075	5	0	-18	.
CCOC(=O)C1(CCc2ccccc2)CCN(Cc2c(O)cccc2OC)CC1	-2.8*	-17	0	28	0.055*
CCCCCCCCCCCNC(=O)c1ccoc1C	-0.5	18	2	76	.
Cn1c(=O)c2c(nc(Br)n2CCCc2ccccc2)n(C)c1=O	-4.1*	20	0	-15	0.063*
CCOC(=O)c1sc2nc3c(SCCC#N)cc(C(=O)c4cc(F)ccc4O)cn3c(=O)c2c1C	-3.8*	-16	1	-4	0.07
CC(=O)Oc1oc(-c2ccccc2)nc1C=Nc1ccc(N(C)C)cc1	.	.	-1	.	0.06*
SMILES	ROMK mod	Arbovirus inh	PERK inh	WT yeast gro inh	ROMK retest
Cc1ccn2c(-c3csc(NCc4ccccc4)n3)c(C)nc2c1	-4.7*	-9	-1	21	0.06*
Cc1nnc(Sc2cc(NCCCO)c([N+](=O)[O-])c3nonc23)s1	0.23	-11	1	-6	.
COc1ccc(C2=NOC(C(=O)NCc3cccs3)C2)cc1 (stereo not drawn)	3.8*	-18	0	16	0.084
CCOc1cc(Br)c(C=O)cc1OCC	2.9*	5	1	1	0.1*
CNC(=S)NC1(C)CCS(=O)(=O)C1 (stereo not drawn)	.	.	1	.	.
COC(=O)CSC1=C(C#N)C(c2ccc(F)cc2)CC(=O)N1 (stereo not drawn)	.	9	0	-3	.
